Measured values from PubChem BioAssay AID493204 (National Center for Advancing Translational Sciences (NCATS), 2011).
The list shows a part of the results. Results filed as inconclusive are left out. Activity calls are given as the source filed them. Calls come from the whole dose curve; as a rule, active = well fitted inhibition curve with a large enough effect; inconclusive = small, poorly fitted or top-dose-only effect; inactive = flat fitted curve, though single readings scatter.

Biological target: Dual specificity protein kinase CLK4 (Homo sapiens) (UniProt Q9HAZ1)
Sequence (Q9HAZ1 whole entry, looked up): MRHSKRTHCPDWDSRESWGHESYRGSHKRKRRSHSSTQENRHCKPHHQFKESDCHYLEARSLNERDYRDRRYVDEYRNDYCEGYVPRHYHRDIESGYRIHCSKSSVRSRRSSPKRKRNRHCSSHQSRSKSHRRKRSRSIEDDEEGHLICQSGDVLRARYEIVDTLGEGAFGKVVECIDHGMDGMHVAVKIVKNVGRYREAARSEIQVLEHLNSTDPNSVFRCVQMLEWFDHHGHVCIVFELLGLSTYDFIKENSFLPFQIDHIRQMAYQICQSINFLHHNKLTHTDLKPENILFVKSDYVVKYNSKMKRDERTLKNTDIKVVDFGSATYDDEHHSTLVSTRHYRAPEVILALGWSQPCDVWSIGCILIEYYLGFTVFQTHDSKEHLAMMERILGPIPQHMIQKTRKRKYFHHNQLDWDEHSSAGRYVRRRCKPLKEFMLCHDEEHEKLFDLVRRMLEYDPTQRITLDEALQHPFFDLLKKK
Assay: Confirmation Assay for Inhibitors of CDC-like Kinase 4 (Kinase-Glo Assay): SAR round 2
Details: recombinant Clk4, Kinase-Glo ATP luminescence, 4.5 h
Protocol: NIH Molecular Libraries Probe Production Centers Network [MLPCN] NIH Chemical Genomics Center [NCGC] MLPCN Grant: 1R03MH084827-01 Assay Submitter (PI): Tom Misteli NCGC Assay Overview: Clk4 (Invitrogen, cat# PV3839) was assayed using ATP and the RS repeat peptide (AnaSpec cat # 61722) as substrates. Following the Clk4 reaction, the remaining ATP levels were detected using Promega Kinase-Glo technology wherein the remaining ATP from the kinase reaction is detected using Ultra-Glo luciferase and D-luciferin which generates a bioluminescence signal from the ATP. The positive control for the assay was TG003 (Sigma-Aldrich, cat# 300801-52-9) which has been described as an inhibitor of Clk 4[1].
NCGC Assay Protocol Summary: Two uL/well of substrate-buffer solution (100 uM RS peptide, 1 uM ATP, 25 mM Tris pH7.5, 10 mM MgCl2, 0.5 mM EGTA, 2.5 mM DTT, 0.01% Triton X-100 final concentration) was dispensed into 1536-well, assay plates (Greiner, solid white medium-binding plates) with Aurora Discovery BioRAPTR Flying Reagent Dispenser (FRD; Beckton-Dickenson). Using a Kalypsys pin tool equipped with a 1536-pin tool, 23 nL of compound solution was transferred to the assay plate. […] Luminescence was detected with the ViewLux plate reader (Perkin Elmer, Waltham, MA) after 5 min incubation using a 5 second exposure time and 2x binning.

Compound	Potency
c1nc(N2CCOCC2)c2cc(-c3ccc4c(c3)OCO4)ccc2n1	104 nM (active)
